# Results published in PubChem BioAssay (NCATS).
# Results filed as inconclusive are left out. A number with no mark means an inactive call. Calls of active or inactive are those of the source. The call rests on the fitted dose curve; in most records, active means well fitted inhibition curve with a large enough effect; inconclusive means small, poorly fitted or top-dose-only effect; inactive means flat fitted curve, though single readings scatter. Non-standard residues stand in square brackets, D forms with d. Residues, ends and D or L forms follow the SMILES beside them. *: point of attachment. Nva = CCC[C@H](N)C(=O)O; Cbz = O=C(OCc1ccccc1)*
# Assays:
# [1] = test system: CRL-7250; assay: Cytotoxic Profiling of Annotated Libraries Using Quantitative High-Throughput Screening (AID 1296008); settings: Five cell lines viability, CellTiter-Glo ATP luminescence, 48-72 h; max response: stronger effect = lower value
# In short: (§1)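 Cells exposed to compounds for 48 or 72 hr at 37 degrees Celsius. Viability read as ATP-coupled luminescence with CellTiter-Glo after 10 min at room temperature.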
# [2] = test system: HEK293; assay: as above; settings: Five cell lines viability, CellTiter-Glo ATP luminescence, 48-72 h; max response: stronger effect = lower value
# In short: as §1
# [3] = test system: HaCat; assay: as above; settings: Five cell lines viability, CellTiter-Glo ATP luminescence, 48-72 h; max response: stronger effect = lower value
# In short: as §1
# [4] = test system: KB-3-1; assay: as above; settings: Five cell lines viability, CellTiter-Glo ATP luminescence, 48-72 h; max response: stronger effect = lower value
# In short: as §1
# [5] = test system: NIH3T3; assay: as above; settings: Five cell lines viability, CellTiter-Glo ATP luminescence, 48-72 h; max response: stronger effect = lower value
# In short: as §1
# [6] = test system: MCC-13; assay: qHTS assay to identify novel small-molecules to repurpose for Merkel cell carcinoma treatment (AID 1296009); settings: MCC and control cell lines, CellTiter-Glo viability, 72 h; series mostly up to 46 µM
# In short: (§2)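 CellTiter-Glo luminescence after 72 hr compound exposure at 37 degree celsius gave cell viability. Libraries NPC and MIPE were run as 8- and 11-point dose responses; RLUs normalized to DMSO (negative) and no-cell (cytotoxicity) controls.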
# [7] = test system: MKL-1; assay: as above; settings: MCC and control cell lines, CellTiter-Glo viability, 72 h; series mostly up to 46 µM
# In short: as §2
# [8] = test system: MKL-2; assay: as above; settings: MCC and control cell lines, CellTiter-Glo viability, 72 h; series mostly up to 46 µM
# In short: as §2
# [9] = test system: UISO; assay: as above; settings: MCC and control cell lines, CellTiter-Glo viability, 72 h; series mostly up to 46 µM
# In short: as §2
# [10] = test system: WaGa; assay: as above; settings: MCC and control cell lines, CellTiter-Glo viability, 72 h; series mostly up to 46 µM
# In short: as §2
# [11] = test system: MCC-26; assay: as above; settings: MCC and control cell lines, CellTiter-Glo viability, 72 h; series mostly up to 46 µM
# In short: as §2
# Further: nearly all actives have a fitted effect of over 60% in size.
# On the % scale 0 is the no-effect control and ±100 the full control effect; potency means the concentration at half of the fitted maximal effect.
SMILES,Potency [1],Potency [2],Potency [3],Potency [4],Potency [5],Potency [6],Potency [7],Potency [8],Potency [9],Potency [10],max response [1] [%],max response [2] [%],max response [3] [%],outcome [4],max response [5] [%],Potency [11],max response [4] [%]
O=C(C=CC#Cc1cccc(NS(=O)(=O)c2ccccc2)c1)NO,13200 nM (active),8330 nM (active),11800 nM (active),5260 nM (active),10500 nM (active),14800 nM (active),3720 nM (active),1320 nM (active),16600 nM (active),1180 nM (active),,,,,,,
CN[C@H]1[C@@H](O)[C@@H]2O[C@@H]3O[C@H](C)CC(=O)[C@]3(O)O[C@@H]2[C@@H](NC)[C@H]1O,,,,,,inactive,166 nM (active),2960 nM (active),3720 nM (active),296 nM (active),4.26,-3.13,-0.114,inactive,4.68,inactive,
C#C[C@]1(O)CC[C@@H]2[C@@H]3CCC4=CC(=O)CC[C@@H]4[C@H]3CC[C@@]21CC,,,,,,inactive,inactive,inactive,inactive,inactive,-6.84,-8.15,-5.66,,-8.04,inactive,-5.98
CCOC(=O)C=C[C@H](C[C@@H]1CCNC1=O)NC(=O)[C@@H](CC(=O)[C@@H](NC(=O)c1cc(C)on1)C(C)C)Cc1ccc(F)cc1,,,,,,inactive,inactive,inactive,inactive,inactive,-2.35,-0.69,-7.58,,0.598,inactive,4.76
CN(C)c1ccc(C(=O)NCCCCCCC(=O)NO)cc1,2640 nM (active),1870 nM (active),4690 nM (active),2350 nM (active),3720 nM (active),4180 nM (active),1660 nM (active),743 nM (active),,662 nM (active),,,,,,,
CC(=O)OCC(=O)[C@@]12N=C(C)O[C@H]1C[C@H]1[C@@H]3CCC4=CC(=O)C=C[C@]4(C)[C@@H]3[C@@H](O)C[C@@]12C,,,,,,inactive,inactive,inactive,inactive,inactive,0.387,-6.3,-2.39,,-3.36,inactive,7.6
CN[C@@H]1C[C@H]2O[C@@](C)([C@H]1OC)n1c3ccccc3c3c4c(c5c6ccccc6n2c5c31)C(=O)N[C@H]4O,264 nM (active),469 nM (active),1480 nM (active),2640 nM (active),166 nM (active),332 nM (active),5260 nM (active),,1870 nM (active),1320 nM (active),,,,,,1660 nM (active),
CC(=O)N[C@H]1[C@@H]([C@H](O)[C@H](O)CO)OC(C(=O)O)=C[C@@H]1N=C(N)N,,,,,,inactive,inactive,inactive,inactive,inactive,-3,2.95,-9.9,inactive,3.71,inactive,
C[C@H]1O[C@H](O[C@H]2[C@H](O)[C@@H](O)[C@@H](O[C@H]3[C@H](O)[C@@H](O)C(O)O[C@H]3CO)O[C@H]2CO)[C@H](O)[C@@H](O)[C@H]1N[C@H]1C=C(CO)[C@@H](O)[C@H](O)[C@@H]1O (some centres undefined),,9350 nM (active),,,,inactive,inactive,inactive,inactive,inactive,1.59,,-16.9,,-1.18,inactive,4.29
OCC(O)C(O)C(O)CO (centres undefined),,,,,,inactive,inactive,inactive,inactive,inactive,-10.5,-3.06,-1.15,,2.68,,-4.24
CC(C)(C)[N+]([O-])=Cc1ccc(S(=O)(=O)O)cc1S(=O)(=O)O,,,,,,inactive,inactive,inactive,inactive,inactive,1.88,-0.289,-17.9,,0.254,inactive,9.38
CCC[C@@H](C=O)NC(=O)[C@H](CC(C)C)NC(=O)[C@H](CC(C)C)NC(=O)OCc1ccccc1 (Cbz-Leu-Leu-[Nva]-aldehyde),4180 nM (active),3720 nM (active),9350 nM (active),2960 nM (active),14800 nM (active),3320 nM (active),1320 nM (active),833 nM (active),2640 nM (active),833 nM (active),,,,,,3320 nM (active),
CON=C(C(=O)N[C@@H]1C(=O)N2C(C(=O)O)=C(Cn3ccc(=N)n3CCO)CS[C@H]12)c1csc(N)n1,,,,,,inactive,inactive,inactive,inactive,inactive,-8.38,-24.1,4.51,inactive,1.39,inactive,
CC(=O)O[C@H]1C[C@@H]2CC[C@H]3[C@H]4C[C@H]([N+]5(C)CCCCC5)[C@@H](OC(C)=O)[C@@]4(C)CC[C@@H]3[C@@]2(C)C[C@H]1N1CCCCC1,,,,,,inactive,inactive,inactive,inactive,inactive,-4.19,2.19,-11.8,,4.95,inactive,2.79
